In article PMC4552634, “A New Set of Chemical Starting Points with Plasmodium falciparum Transmission-Blocking Potential for Antimalarial Drug Discovery” (PLoS ONE, 2015):
Hit rate of the full screen: of about 13,000 compounds, about 3,200 (25%) showed an effect of 50% or more. Some of the results follow.

system: P. falciparum stage V gametocytes; set-up: BacTiter-Glo ATP luminescence viability of purified stage V gametocytes in 384-well plates, per cent inhibition versus DMSO; settings: 48 h, 5 µM; inhibitor

| Compound | % Inhibition |
| --- | --- |
| Cc1cccc(CNc2nc(C)cc(NCCC(=O)Nc3ccccc3)n2)c1 [TCMDC-134885] | 25.97% |
| CC(O)C1CCCCN1C(=O)c1cccc(-c2cccc(-c3nc4cc(C(F)(F)F)ccc4[nH]3)c2)c1 (stereo not drawn) [TCMDC-132335] | 13.24% |
| COc1ccc(Cl)cc1NC(=O)Nc1ccnc2ccccc12 [TCMDC-139457] | 13.69% |
| COc1cc(CCCON2C(N)=NC(N)=NC2(C)C)cc(OC)c1OC [TCMDC-131726] | 7.417% |
| O=C(Cn1cc(C=C2SC(=NC3CCCC3)N(C3CCCC3)C2=O)c2ccccc21)N1CCCC1 [TCMDC-124810] | -5.018% |
| O=C(Cc1cccc(Cl)c1)N1CCc2cc3nccc(N4CCN5CCC[C@H]5C4)c3cc21 [TCMDC-140038] | 0.313% |
| c1cc(CNCc2ccc3c(c2)OCO3)cc(-c2cccc(CNc3ccc4ncccc4c3)c2)c1 [TCMDC-140721] | -2.829% |
| O=C(NC1CCC(CN2CCC(c3c[nH]c4ccccc34)CC2)CC1)c1cc(-c2cccc(Cl)c2)n(-c2ccc(Cl)cc2Cl)n1 (stereo not shown) [TCMDC-140353] | -7.21% |
| O=C1CCCN1CCCNCc1cccc(-c2cccc(-c3nc4ccc(F)cc4[nH]3)c2)c1 [TCMDC-132765] | -41.49% |
| CC(=O)Nc1ncc(C(=O)Nc2cccc(-c3ccc(-c4nc5ccc(F)cc5[nH]4)cc3)c2)s1 [TCMDC-136916] | -12.2% |
| CS(=O)(=O)NCCCNCc1ccc(-c2ccc(-c3nc4cc(F)ccc4[nH]3)cc2)cc1.O=C(O)C(F)(F)F [TCMDC-133081] | -74.36% |
| O=C(/C=C/c1ccc(Cl)c(Cl)c1)NCCCCCN1CCC(NC(=S)Nc2ccc(Cl)c(Cl)c2)CC1 [TCMDC-135903] | -7.54% |
| COc1ccc2nccc(NN=Cc3cccc(C)n3)c2c1 [TCMDC-142034] | -10.1% |
| CCCc1cc(=O)[nH]c(-n2nc(C)cc2NC(=O)c2cc3ccccc3o2)n1 [TCMDC-124939] | 13.85% |
| Cc1cccc2nc(-c3ccc(-c4ccc(NC(=O)C(C)CN(C)C)cc4)s3)[nH]c12 (stereo not shown) [TCMDC-137115] | 20.93% |
| CN1CCCc2cc(NC(=O)C=Cc3ccc(-c4ccc(F)cc4F)o3)ccc2C1 [TCMDC-134051] | 105.5% |
| O=C(N[C@H]1CCN(CCc2ccc(O[C@H]3CCNC3)cc2)C1)c1ccc(Cl)c(Cl)c1 [TCMDC-141066] | 34.25% |
| O=C(Nc1cccc(-c2nn3ncccc3c2-c2ccnc(Nc3cccc(C(F)(F)F)c3)n2)c1)c1c(F)cccc1F [TCMDC-135549] | -33.07% |
| COc1ccc(Nc2ccnc3cc(Cl)ccc23)cc1OC [TCMDC-124814] | -70.18% |
| CC1CCCN(C(=O)C(C)Nc2cc(Cl)ccc2N2CCOCC2)C1 (stereo not shown) [TCMDC-125110] | 85% |
| Cc1cccc2nc(-c3ccc(-c4cccc(CNCCCN5CCCC5=O)c4)s3)[nH]c12.O=C(O)C(F)(F)F [TCMDC-132762] | -3.129% |
| COc1cc(C(C)C)ccc1N1CCN(CCCCNC(=O)c2ccc(NC(=O)c3ccc(Cl)cc3)cc2)CC1 [TCMDC-138518] | -18.1% |
| COc1ccccc1CNC(=O)c1cc(Br)cc(N2CCN(c3ccncc3)CC2)c1 [TCMDC-135151] | 104.3% |
| Clc1cccc(C=NNc2ccnc3ccccc23)c1 [TCMDC-142057] | -48.21% |
| CCn1c(/C=C/c2cc(Br)ccc2O)nc2ccccc2c1=O [TCMDC-124092] | 7.095% |

| Compound | % Inhibition |
| --- | --- |
| COc1ccc2nccc([C@@H](O)CN3CCC(NCc4cc5ccccn5n4)CC3)c2c1 [TCMDC-141025] | 65.1% |
| Cc1ncc([N+](=O)[O-])n1CCOC(=O)NC(NCC1COc2ccccc2O1)C(Cl)(Cl)Cl (stereo not drawn) [TCMDC-125611] | 93.51% |
| Cc1cccc(-c2nn(-c3ccccc3)c3[nH]c(=O)c(CNC4CCCC4)cc23)c1 [TCMDC-136663] | 9.349% |
| COc1cccc(CN2CCCC(OC(c3ccc(F)cc3)c3ccc(F)cc3)C2)c1O (stereo not drawn) [TCMDC-136167] | -3.055% |
| CC(C)(C)c1nn(-c2ccccc2)c2[nH]c(=O)c(CNCc3ccc4c(c3)OCO4)cc12 [TCMDC-123910] | 11.81% |
| COc1ccc2cc(-c3nc(-c4c(Cl)cccc4Cl)[nH]c3-c3ccnc(NCCCN4CCCCC4C)c3)ccc2c1 (stereo not drawn) [TCMDC-141247] | 95.77% |
| CCN(CCCN1CCCCC1)c1cc(C)nc(Nc2cccc3c2CCCC3)n1 [TCMDC-132431] | 65.25% |
| CN1CCN(CC(=O)Nc2ccc(-c3cccc(-c4nc5ccc(C(F)(F)F)cc5[nH]4)c3)cc2)CC1 [TCMDC-136981] | 72.32% |
| Cc1nc(-c2cccc(Nc3nccc(NCC(O)c4ccccc4C)n3)c2)cs1 (stereo not drawn) [TCMDC-136567] | -8.142% |
| Cc1cc(=O)c(-c2ccc(Oc3ccc(Cl)cc3Cl)cc2)c(C)[nH]1 [TCMDC-137267] | 10.5% |
| COc1nc(NCC(C)C)nc(Oc2ccc(=O)n(Cc3ccccc3)n2)n1 [TCMDC-124913] | 48.86% |
| COc1cc(CNCCCCCCNCc2cc(OC)c(OC)c3ccccc23)c2ccccc2c1OC [TCMDC-137981] | 104.3% |
| Cn1c(Cc2ccccc2)nnc1Sc1ccc(C#N)c([N+](=O)[O-])c1 [TCMDC-135608] | 73.99% |
| COc1cc(C2=NN(S(=O)(=O)c3c(C)cc(C)cc3C)CCCC2)ccc1Cl [TCMDC-136217] | 20.4% |
| Cc1ccc(CNC(=O)[C@H](Cc2ccccc2)Nc2cc(C)nc(Nc3ccccc3)n2)cc1 [TCMDC-134858] | 7.065% |
| Cc1c(Cn2ncc(N3CC(C)NC(C)C3)c(Cl)c2=O)cccc1NC(=O)Nc1ccc(-c2ccccc2)cc1 (stereo not shown) [TCMDC-141936] | -6.259% |
| CCN1CCN(c2cc(C)c3cc(NC(=O)c4ccc(N(CC)CC)cc4)ccc3n2)CC1 [TCMDC-125574] | 18.21% |
| CCCC(C)Nc1nc(C)cc(N[C@@H](CC(C)C)C(=O)NCc2ccc(C)cc2)n1 (stereo partly drawn) [TCMDC-134897] | -16.22% |
| O=C(CNC1CCCCC1)Nc1cccc(C(=O)Nc2cccc(C(F)(F)F)c2)c1 [TCMDC-123711] | 29.34% |
| Cc1[nH]c(C)c(-c2ccc(-c3ccc(OC(F)(F)F)cc3)nc2)c(=O)c1Cl [TCMDC-135677] | 60.39% |
| Cc1ccc(N2C(N)=NC(N)=NC2(C)C)cc1 [TCMDC-131578] | 18.97% |
| CC(=O)N(Cc1cccc(-c2ccc(CNCCc3ccccc3)cc2)c1)C1CCN(Cc2ccccc2)CC1 [TCMDC-140528] | 44.2% |
| COc1ccc(-c2ccc(NC(=O)c3cccs3)cc2)cc1CN1CCCN(C)CC1 [TCMDC-132509] | -9.366% |
| COc1ccc(NC(=O)Nc2ccc(C)c(-c3ccc(C(=O)Nc4ccncc4)cc3)c2)cc1 [TCMDC-133705] | 11.61% |
